The supplement of paper PMC10849652
Of roughly 7,900 targets only a part is listed; those with a hit were picked by preference. About 0.6% of all pairs of compound and target were hits. A number with no mark means an inactive call.

Key:
Assay in all cases: log2 fold change, soluble protein after heating vs DMSO (PISA); higher = thermal stabilisation; K562 cells, 10 uM, 30 min; active = over 0.2 and 3.5 SD of the protein, either way, in both replicates (recomputed)
[1] = compound: NC(=O)Nc1cc(-c2cccc(F)c2)sc1C(=O)N[C@H]1CCCNC1
Outline: (§1)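 K562 cells at 2×10^6 cells/mL were given 10 μM compound for 30 min. Aliquots then went through 3 min of heating across 48°C-58°C, were pooled, and were extracted in PBS with 0.5% NP-40 at 4°C, and the supernatant after 21,000xg for 90 min was quantified by TMTpro 16plex LC-MS/MS with channel sums equalised. Thermal stability relative to control samples, from duplicates, is given as log2 fold change.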

[2] = compound: NC(=O)c1cnc(N[C@@H]2CCCC[C@@H]2N)nc1Nc1cccc(-n2nccn2)c1
Outline: as §1

[3] = compound: NC1(c2ccc(-c3nc4ccn5c(=O)[nH]nc5c4cc3-c3ccccc3)cc2)CCC1
Outline: as §1

[4] = compound: NCC(=O)Nc1ccc(-n2nc(C(F)(F)F)cc2-c2ccc3c(ccc4ccccc43)c2)cc1
Outline: as §1

[5] = compound: Nc1ccccc1NC(=O)c1ccc(CNC(=O)OCc2cccnc2)cc1 [entinostat]
Outline: as §1

[6] = compound: O=C(CCCCCCC(=O)Nc1ccccc1)NO [vorinostat]
Outline: as §1

[7] = compound: O=C(CCCCCCNC(=O)c1cnc(N(c2ccccc2)c2ccccc2Cl)nc1)NO [citarinostat]
Outline: as §1

[8] = compound: O=C(O)c1ccc2c(c1)nc(Nc1cccc(Cl)c1)c1ccncc12 [silmitasertib]
Outline: as §1

[9] = compound: O=C1NC(=O)C(c2cnc3ccccn23)=C1c1cn2c3c(cc(F)cc13)CN(C(=O)N1CCCCC1)CC2
Outline: as §1

[10] = compound: c1cc(OCCN2CCCCC2)cc(-c2n[nH]c3ccc(-c4nnc[nH]4)cc23)c1
Outline: as §1

Target: KIF3A (UniProt Q9Y496)
UniProt Q9Y496, sequence (Q9Y496 whole entry, looked up): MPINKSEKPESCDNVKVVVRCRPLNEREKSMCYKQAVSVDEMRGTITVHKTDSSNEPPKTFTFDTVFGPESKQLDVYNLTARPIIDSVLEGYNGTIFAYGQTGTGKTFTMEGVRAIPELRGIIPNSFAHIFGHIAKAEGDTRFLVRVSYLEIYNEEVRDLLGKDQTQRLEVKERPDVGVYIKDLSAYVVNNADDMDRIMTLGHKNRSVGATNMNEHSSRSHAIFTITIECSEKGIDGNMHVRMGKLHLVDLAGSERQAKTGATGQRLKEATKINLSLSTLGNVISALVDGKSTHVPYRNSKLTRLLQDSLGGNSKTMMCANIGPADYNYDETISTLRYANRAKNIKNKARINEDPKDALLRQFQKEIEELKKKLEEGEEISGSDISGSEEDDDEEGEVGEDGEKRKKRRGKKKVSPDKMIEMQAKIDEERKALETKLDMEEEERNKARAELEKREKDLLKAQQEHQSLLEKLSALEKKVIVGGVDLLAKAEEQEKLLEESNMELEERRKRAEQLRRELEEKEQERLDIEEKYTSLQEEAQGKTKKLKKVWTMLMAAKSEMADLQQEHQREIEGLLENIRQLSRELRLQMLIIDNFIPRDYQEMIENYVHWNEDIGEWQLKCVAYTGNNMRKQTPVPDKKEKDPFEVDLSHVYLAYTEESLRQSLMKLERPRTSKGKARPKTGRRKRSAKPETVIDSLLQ
- log2 fold change [1]: 0.075
- log2 fold change [2]: 0.078
- log2 fold change [3]: -0.011
- log2 fold change [4]: -0.014
- log2 fold change [5]: -0.011
- log2 fold change [6]: -0.137
- log2 fold change [7]: -0.076
- log2 fold change [8]: -0.068
- log2 fold change [9]: -0.048
- log2 fold change [10]: -0.051

Target: IMMT isoform 2 (UniProt Q16891)
- log2 fold change [1]: 0
- log2 fold change [2]: -0.045
- log2 fold change [3]: -0.044
- log2 fold change [4]: -0.066
- log2 fold change [5]: 0.039
- log2 fold change [6]: 0.159
- log2 fold change [7]: 0.042
- log2 fold change [8]: -0.066
- log2 fold change [9]: 0.064
- log2 fold change [10]: 0.008

Target: ILKAP (UniProt Q9H0C8)
UniProt Q9H0C8, sequence (Q9H0C8 whole entry, looked up): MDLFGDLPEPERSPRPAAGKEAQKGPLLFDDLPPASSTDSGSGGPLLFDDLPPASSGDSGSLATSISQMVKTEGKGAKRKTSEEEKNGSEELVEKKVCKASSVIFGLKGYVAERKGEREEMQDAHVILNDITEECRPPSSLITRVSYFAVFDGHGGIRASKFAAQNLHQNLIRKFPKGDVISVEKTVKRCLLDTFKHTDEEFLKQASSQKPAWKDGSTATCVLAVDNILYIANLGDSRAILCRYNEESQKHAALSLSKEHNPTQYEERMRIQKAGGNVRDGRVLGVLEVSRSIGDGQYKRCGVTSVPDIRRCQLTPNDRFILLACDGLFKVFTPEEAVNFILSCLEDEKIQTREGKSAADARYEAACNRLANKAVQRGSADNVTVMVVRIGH
- log2 fold change [1]: 0.015
- log2 fold change [2]: -0.052
- log2 fold change [3]: -0.224
- log2 fold change [4]: -0.164
- log2 fold change [5]: 0.038
- log2 fold change [6]: 0.06
- log2 fold change [7]: 0.123
- log2 fold change [8]: 0.004
- log2 fold change [9]: -0.144
- log2 fold change [10]: -0.003

Target: IPO9 (UniProt Q96P70)
- log2 fold change [1]: 0.059
- log2 fold change [2]: -0.072
- log2 fold change [3]: -0.07
- log2 fold change [4]: 0.003
- log2 fold change [5]: 0.022
- log2 fold change [6]: 0.041
- log2 fold change [7]: 0.061
- log2 fold change [8]: 0.164
- log2 fold change [9]: 0.048
- log2 fold change [10]: -0.035

Target: MAPKAPK5 (UniProt Q8IW41)
UniProt Q8IW41, sequence (Q8IW41 whole entry, looked up): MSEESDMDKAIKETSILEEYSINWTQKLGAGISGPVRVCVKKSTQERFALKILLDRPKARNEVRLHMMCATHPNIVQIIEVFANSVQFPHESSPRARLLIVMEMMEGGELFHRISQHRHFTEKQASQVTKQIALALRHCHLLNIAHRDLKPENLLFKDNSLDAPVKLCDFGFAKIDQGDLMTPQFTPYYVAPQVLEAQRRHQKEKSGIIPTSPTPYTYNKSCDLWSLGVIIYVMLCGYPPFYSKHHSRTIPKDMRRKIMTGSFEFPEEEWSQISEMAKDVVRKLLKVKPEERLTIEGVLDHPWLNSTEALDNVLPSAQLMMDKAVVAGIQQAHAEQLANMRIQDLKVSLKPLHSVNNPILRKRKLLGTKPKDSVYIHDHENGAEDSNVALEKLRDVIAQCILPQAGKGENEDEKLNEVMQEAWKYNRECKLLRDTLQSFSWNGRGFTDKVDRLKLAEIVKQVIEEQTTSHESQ
- log2 fold change [1]: 0.382 (active)
- log2 fold change [2]: 0.029
- log2 fold change [3]: -0.051
- log2 fold change [4]: -0.009
- log2 fold change [5]: 0.027
- log2 fold change [6]: 0.053
- log2 fold change [7]: -0.003
- log2 fold change [8]: -0.044
- log2 fold change [9]: -0.078
- log2 fold change [10]: 0.213

Target: MAPK14 isoform 2 (UniProt Q16539)
- log2 fold change [1]: -0.052
- log2 fold change [2]: 0.028
- log2 fold change [3]: -0.192
- log2 fold change [4]: -0.168
- log2 fold change [5]: 0.016
- log2 fold change [6]: -0.055
- log2 fold change [7]: 0.085
- log2 fold change [8]: 0.477
- log2 fold change [9]: -0.004
- log2 fold change [10]: 0.024

Target: LMNB1 (UniProt P20700)
UniProt P20700, sequence (P20700 whole entry, looked up): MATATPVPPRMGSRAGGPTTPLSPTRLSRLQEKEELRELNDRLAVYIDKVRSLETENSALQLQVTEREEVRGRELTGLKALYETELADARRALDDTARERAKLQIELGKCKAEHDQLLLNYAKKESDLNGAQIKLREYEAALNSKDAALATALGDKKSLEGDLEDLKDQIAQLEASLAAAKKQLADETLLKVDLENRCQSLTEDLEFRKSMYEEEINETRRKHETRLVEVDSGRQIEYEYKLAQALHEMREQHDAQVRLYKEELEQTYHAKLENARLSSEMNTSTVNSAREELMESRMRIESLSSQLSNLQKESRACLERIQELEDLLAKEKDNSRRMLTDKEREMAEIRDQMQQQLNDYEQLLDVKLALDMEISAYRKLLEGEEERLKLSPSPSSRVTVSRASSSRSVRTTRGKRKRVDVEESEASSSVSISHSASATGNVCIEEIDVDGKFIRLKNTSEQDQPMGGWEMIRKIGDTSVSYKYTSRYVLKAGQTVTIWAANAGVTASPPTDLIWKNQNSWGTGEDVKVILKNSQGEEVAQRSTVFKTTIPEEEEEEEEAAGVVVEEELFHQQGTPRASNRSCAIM
- log2 fold change [1]: 0.094
- log2 fold change [2]: -0.073
- log2 fold change [3]: 0.078
- log2 fold change [4]: -0.018
- log2 fold change [5]: 0.024
- log2 fold change [6]: -0.029
- log2 fold change [7]: 0.033
- log2 fold change [8]: 0.097
- log2 fold change [9]: -0.105
- log2 fold change [10]: -0.072

Target: KHDRBS1 (UniProt Q07666)
- log2 fold change [1]: -0.013
- log2 fold change [2]: -0.038
- log2 fold change [3]: -0.009
- log2 fold change [4]: -0.034
- log2 fold change [5]: -0.025
- log2 fold change [6]: 0.037
- log2 fold change [7]: 0.099
- log2 fold change [8]: 0.018
- log2 fold change [9]: 0.039
- log2 fold change [10]: -0.064

Target: LIMD1 (UniProt Q9UGP4)
- log2 fold change [1]: 0.009
- log2 fold change [2]: 0.005
- log2 fold change [3]: 0.004
- log2 fold change [4]: -0.029
- log2 fold change [5]: -0.038
- log2 fold change [6]: 0.025
- log2 fold change [7]: 0.052
- log2 fold change [8]: 0.03
- log2 fold change [9]: -0.06
- log2 fold change [10]: 0.01

Target: MCUR1 (UniProt Q96AQ8)
UniProt Q96AQ8, sequence (Q96AQ8 whole entry, looked up): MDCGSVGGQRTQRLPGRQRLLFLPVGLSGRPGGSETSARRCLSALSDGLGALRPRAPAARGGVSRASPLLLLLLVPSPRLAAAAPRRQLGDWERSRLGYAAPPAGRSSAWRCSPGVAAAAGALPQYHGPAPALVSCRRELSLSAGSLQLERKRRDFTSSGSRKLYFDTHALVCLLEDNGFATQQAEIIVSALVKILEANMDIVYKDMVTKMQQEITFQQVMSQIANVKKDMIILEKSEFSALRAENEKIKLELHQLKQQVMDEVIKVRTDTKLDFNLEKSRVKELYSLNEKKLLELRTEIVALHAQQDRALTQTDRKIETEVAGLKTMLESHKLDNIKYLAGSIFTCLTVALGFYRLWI
- log2 fold change [1]: -0.043
- log2 fold change [2]: -0.048
- log2 fold change [3]: 0.011
- log2 fold change [4]: 0.01
- log2 fold change [5]: -0.028
- log2 fold change [6]: -0.026
- log2 fold change [7]: -0.001
- log2 fold change [8]: -0.023
- log2 fold change [9]: -0.036
- log2 fold change [10]: -0.018

Target: MAGOHB (UniProt Q96A72)
UniProt Q96A72, sequence (Q96A72 whole entry, looked up): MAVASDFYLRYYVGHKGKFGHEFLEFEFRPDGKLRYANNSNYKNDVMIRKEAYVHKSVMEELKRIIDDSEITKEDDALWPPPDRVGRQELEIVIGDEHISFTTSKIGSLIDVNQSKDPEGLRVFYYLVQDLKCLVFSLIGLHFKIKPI
- log2 fold change [1]: -0.081
- log2 fold change [2]: 0.177
- log2 fold change [3]: -0.039
- log2 fold change [4]: -0.132
- log2 fold change [5]: 0.016
- log2 fold change [6]: -0.023
- log2 fold change [7]: 0.043
- log2 fold change [8]: -0.006
- log2 fold change [9]: 0.002
- log2 fold change [10]: -0.089

Target: KPNA4 (UniProt O00629)
UniProt O00629, sequence (O00629 whole entry, looked up): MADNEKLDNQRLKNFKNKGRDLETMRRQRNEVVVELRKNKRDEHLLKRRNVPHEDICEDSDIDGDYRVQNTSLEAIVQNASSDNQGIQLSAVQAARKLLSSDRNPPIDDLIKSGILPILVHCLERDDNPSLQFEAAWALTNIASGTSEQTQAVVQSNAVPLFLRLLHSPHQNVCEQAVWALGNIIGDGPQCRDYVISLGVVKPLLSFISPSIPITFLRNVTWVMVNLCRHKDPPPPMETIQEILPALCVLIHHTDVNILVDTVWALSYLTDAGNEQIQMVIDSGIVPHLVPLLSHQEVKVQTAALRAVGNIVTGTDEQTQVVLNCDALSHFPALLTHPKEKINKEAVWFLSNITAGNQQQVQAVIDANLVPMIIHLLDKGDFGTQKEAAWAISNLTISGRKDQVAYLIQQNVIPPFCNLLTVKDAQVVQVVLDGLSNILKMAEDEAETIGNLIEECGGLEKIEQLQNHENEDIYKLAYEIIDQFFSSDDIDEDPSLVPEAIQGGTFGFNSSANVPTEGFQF
- log2 fold change [1]: -0.06
- log2 fold change [2]: -0.054
- log2 fold change [3]: -0.072
- log2 fold change [4]: -0.053
- log2 fold change [5]: -0.01
- log2 fold change [6]: 0.019
- log2 fold change [7]: 0.051
- log2 fold change [8]: 0.065
- log2 fold change [9]: -0.017
- log2 fold change [10]: -0.111

Target: LYPLA2 (UniProt O95372)
UniProt O95372, sequence (O95372 whole entry, looked up): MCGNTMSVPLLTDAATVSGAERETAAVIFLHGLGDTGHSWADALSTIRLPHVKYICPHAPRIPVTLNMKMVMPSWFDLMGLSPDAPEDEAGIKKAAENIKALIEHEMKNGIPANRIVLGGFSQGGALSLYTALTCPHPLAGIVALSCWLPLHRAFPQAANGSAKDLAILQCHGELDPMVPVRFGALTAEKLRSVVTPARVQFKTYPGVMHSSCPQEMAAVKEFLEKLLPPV
- log2 fold change [1]: 0.02
- log2 fold change [2]: 0.043
- log2 fold change [3]: -0.031
- log2 fold change [4]: 0.09
- log2 fold change [5]: 0.114
- log2 fold change [6]: -0.065
- log2 fold change [7]: 0.018
- log2 fold change [8]: -0.048
- log2 fold change [9]: 0
- log2 fold change [10]: 0.036

Target: KLHL18 (UniProt O94889)
- log2 fold change [1]: 0.132
- log2 fold change [2]: -0.034
- log2 fold change [3]: -0.145
- log2 fold change [4]: -0.123
- log2 fold change [5]: -0.045
- log2 fold change [6]: 0.137
- log2 fold change [7]: 0.123
- log2 fold change [8]: -0.029
- log2 fold change [9]: -0.014
- log2 fold change [10]: -0.022

Target: MAGI1 (UniProt Q96QZ7)
UniProt Q96QZ7, sequence (Q96QZ7 whole entry, looked up): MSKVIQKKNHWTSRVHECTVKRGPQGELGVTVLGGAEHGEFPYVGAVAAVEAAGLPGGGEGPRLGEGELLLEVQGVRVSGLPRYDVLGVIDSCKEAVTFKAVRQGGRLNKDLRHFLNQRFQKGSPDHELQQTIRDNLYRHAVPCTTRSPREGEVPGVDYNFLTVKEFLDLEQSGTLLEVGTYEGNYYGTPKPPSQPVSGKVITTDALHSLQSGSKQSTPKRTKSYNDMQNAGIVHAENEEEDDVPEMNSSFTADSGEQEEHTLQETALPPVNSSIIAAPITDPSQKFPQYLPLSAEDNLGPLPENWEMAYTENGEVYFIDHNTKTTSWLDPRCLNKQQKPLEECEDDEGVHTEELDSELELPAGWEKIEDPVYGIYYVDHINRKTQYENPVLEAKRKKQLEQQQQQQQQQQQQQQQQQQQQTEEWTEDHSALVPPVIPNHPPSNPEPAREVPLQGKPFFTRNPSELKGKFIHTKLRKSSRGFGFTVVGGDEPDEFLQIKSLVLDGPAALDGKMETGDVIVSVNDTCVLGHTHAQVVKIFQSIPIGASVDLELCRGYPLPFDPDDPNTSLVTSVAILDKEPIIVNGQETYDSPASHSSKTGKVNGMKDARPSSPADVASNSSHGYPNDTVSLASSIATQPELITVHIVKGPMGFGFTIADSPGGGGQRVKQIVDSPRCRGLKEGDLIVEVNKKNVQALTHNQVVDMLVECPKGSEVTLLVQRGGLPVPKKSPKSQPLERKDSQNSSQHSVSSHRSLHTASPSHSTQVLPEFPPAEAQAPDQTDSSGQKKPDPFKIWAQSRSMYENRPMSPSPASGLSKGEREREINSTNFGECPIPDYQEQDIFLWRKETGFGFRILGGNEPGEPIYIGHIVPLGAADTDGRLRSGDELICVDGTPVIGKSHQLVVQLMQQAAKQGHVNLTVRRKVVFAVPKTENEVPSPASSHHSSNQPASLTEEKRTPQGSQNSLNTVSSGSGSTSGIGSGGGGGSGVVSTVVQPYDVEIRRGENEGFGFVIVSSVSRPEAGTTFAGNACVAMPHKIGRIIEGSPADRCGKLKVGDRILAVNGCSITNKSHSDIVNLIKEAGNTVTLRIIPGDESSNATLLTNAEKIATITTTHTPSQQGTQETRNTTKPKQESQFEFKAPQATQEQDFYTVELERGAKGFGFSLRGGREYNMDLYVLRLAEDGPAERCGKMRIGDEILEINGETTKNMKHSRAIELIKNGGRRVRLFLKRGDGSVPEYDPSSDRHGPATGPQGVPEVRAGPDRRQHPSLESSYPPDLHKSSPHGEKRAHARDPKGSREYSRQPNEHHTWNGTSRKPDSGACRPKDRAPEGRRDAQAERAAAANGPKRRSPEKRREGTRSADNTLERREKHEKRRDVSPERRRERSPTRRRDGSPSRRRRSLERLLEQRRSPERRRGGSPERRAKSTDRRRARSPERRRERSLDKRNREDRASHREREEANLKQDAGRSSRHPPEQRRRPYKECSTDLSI
- log2 fold change [1]: -0.069
- log2 fold change [2]: -0.042
- log2 fold change [3]: 0.003
- log2 fold change [4]: -0.022
- log2 fold change [5]: 0.019
- log2 fold change [6]: 0.07
- log2 fold change [7]: 0.022
- log2 fold change [8]: 0.125
- log2 fold change [9]: 0.035
- log2 fold change [10]: -0.081

Target: MFSD5 isoform 2 (UniProt Q6N075)
- log2 fold change [1]: -0.037
- log2 fold change [2]: 0.035
- log2 fold change [3]: -0.137
- log2 fold change [4]: -0.089
- log2 fold change [5]: -0.099
- log2 fold change [6]: -0.093
- log2 fold change [7]: -0.009
- log2 fold change [8]: -0.033
- log2 fold change [9]: -0.193
- log2 fold change [10]: -0.049
